Bioassay records (PubChem)
An excerpt weighted towards active compounds, which were near 5.4% of everything screened.
CSC inhib: blocks cancer stem cells; inhibition, % at 7.5 µM; cancer stem cell-like cells viability, luminescence; 300,000 compounds, 1.1% hits; in the data active means inhibition above about 75%; inconclusive means no clear call, values can overlap the other calls; tested in HMLE shEcad cells
PP1 counter: blocks human PP1-alpha phosphatase, a PP5 counter-screen | purified PP1alpha, OMFP fluorescence | inhibition, % at 6.7 µM | 320,000 compounds, 0.9% hits;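 active means inhibition above the mean inhibition of all tested compounds plus 3 SD, computed separately for each screening campaign, cut at about 15% in these data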
Target sequence (P62136 whole entry, looked up): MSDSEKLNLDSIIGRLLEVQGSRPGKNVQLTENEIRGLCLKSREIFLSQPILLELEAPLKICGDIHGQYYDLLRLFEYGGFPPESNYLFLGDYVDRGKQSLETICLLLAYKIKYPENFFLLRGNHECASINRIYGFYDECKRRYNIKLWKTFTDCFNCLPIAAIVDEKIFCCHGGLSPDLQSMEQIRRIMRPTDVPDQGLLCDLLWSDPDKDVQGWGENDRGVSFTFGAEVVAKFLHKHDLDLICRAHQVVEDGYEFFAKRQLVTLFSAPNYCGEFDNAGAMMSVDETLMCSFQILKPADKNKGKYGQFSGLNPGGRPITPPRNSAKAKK
Calb FLC: affects C. albicans growth with fluconazole; AID 1979; 300,000 compounds, 0.57% hits; C. albicans CaCi-2 (fluconazole-resistant clinical isolate) + fluconazole, Alamar Blue growth, 48 h; growth inhibition, % (concentration not given with the values);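 active means growth inhibition above about 58% in most replicates, limit read from the data, passing the limit was not always enough; inconclusive means exactly half the replicates above a set limit; inactive means most replicates below a set limit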;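 further: all wells also contain fluconazole at 8 µg/ml as a sub-toxic cotreatment; 0% = median of DMSO wells and 100% = median of geldanamycin control wells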
PP5 inh: inhibitors of human protein phosphatase 5 (PP5). P53041. purified PP5c, OMFP substrate fluorescence. inhibition, % at 6.7 µM. 320,000 compounds, 0.18% hits. AID 1987;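 active means inhibition above the campaign's mean inhibition across all tested compounds plus 3 SD, cut at about 9.5% in these data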;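 further: 0% = DMSO only and 100% = 100 µM cantharidin control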
ALR H2O2 inh: human ALR oxidase inhibition via reduced H2O2 | P55789 | purified ALR, DTT oxidation, H2O2 HRP-luminol luminescence | inhibition, % (no concentration beside the values) | 290,000 compounds, 3.8% hits;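 active means mean replicate inhibition above about 79%, with every replicate also reaching it, limit read from the data; inconclusive means only one of the two criteria met; inactive means mean below limit and not every replicate reaching it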
The depositor's hits bear a star; ? = inconclusive; · = no result given.

SMILES	CSC inhib	PP1 counter	Calb FLC	PP5 inh	ALR H2O2 inh
CN(C)C(=O)c1ccc(Nc2nnc(-c3ccc(O)cc3)c3ccccc23)cc1	9	-1	-3	1	74
Oc1ccccc1N1CCN(c2nnnn2-c2ccccc2)CC1	-5	-2	24	2	99*
COc1ccc(/C=C/C(=O)Nc2cccc(F)c2)cc1S(=O)(=O)N1CCOCC1	3	-3	-16	0	0
COC(=O)/C(=C/Nc1cccc2ccccc12)[N+](=O)[O-]	-3	-2	-4	0	48
Cc1onc(-c2ccccc2Cl)c1C(=O)NC1CCS(=O)(=O)C1 (stereo not drawn)	-11	-2	9	-2	96*
C=CCn1c(SCc2c(F)c(F)c(F)c(F)c2F)nc(O)cc1=O	·	3	53	-2	99*
C=CCn1cc(/C=C/c2cc[n+](C)cc2)c2ccccc21	26	2	71	1	-38
O=C(OC1CCCCC1=O)c1cccc(S(=O)(=O)N2CCCCC2)c1 (stereo not drawn)	12	-2	1	3	·
O=C(Cn1nc(-c2ccccc2)ccc1=O)Nc1ccc(NC(=O)c2ccccn2)cc1	6	-2	-7	1	0
Cc1ccsc1/C=N/N1CCN(c2ccccn2)CC1	10	-2	1	1	99*
Cc1ccccc1C(=O)N/C(=C/c1ccc(-c2cccnc2Cl)o1)C(=O)NCCCN1CCN(C)CC1	8	-1	-11	2	-5
O=C(CN1C(=O)c2ccccc2S1(=O)=O)N1CCc2ccccc2C1	-11	0	10	-2	0
O=C(c1ccc(Br)o1)N(c1ccc(Br)cc1)C1C=CS(=O)(=O)C1 (stereo not drawn)	-12	2	0	1	0
CC(=O)Nc1sc(C)c(C)c1C(=O)OCC(=O)Nc1ccccc1	·	2	·	2	-3
FC(F)(F)c1ccc2c(c1)n(Cc1ccccc1)c1[n+]2CCCCC1	-6	0	-68	0	2
CCN(CC)c1ccc(NC(=O)Cn2cc3c(n2)CCC(C)C3)c(C)c1 (stereo not drawn)	10	-5	0	4	99*
Cc1cc(O)c(NC(=O)c2ccc(Br)o2)cc1C	-2	-3	-8	-1	2
COc1cc(/C=C2\C(=O)NN(c3ccc(C)cc3)C2=O)cc([N+](=O)[O-])c1O	·	1	-36	2	99*
CC(C(=O)NC1CCCC1)N(C(=O)c1snc(C(N)=O)c1N)c1ccc2c(c1)OCCO2 (stereo not drawn)	-4	-3	-14	0	96*
CCn1c(C)nc2cc(C(=O)N/N=C/c3ccc(N4CCOCC4)cc3)ccc21	0	-14	-3	-4	91*
CC(C)(C)C(=O)NC(=S)NNC(=O)c1ccc(-c2ccccc2)cc1	91*	2	98*	5	40
CC(=O)N(C)c1ccc(OCC(O)Cn2c3ccc(Cl)cc3c3cc(Cl)ccc32)cc1 (stereo not drawn)	105*	3	10	9	1
Cc1cc(Br)cc(C)c1NC(=S)NC(=O)CC(C)C	-5	-1	15	4	90*
CC(C)(C)NC(=S)N/N=C/c1cc(Br)c(O)c(Br)c1	7	-4	76*	4	75
COCCn1c(SCC(=O)Nc2cccc(F)c2)nc2c([nH]c3ccccc32)c1=O	3	-3	·	0	-2
SMILES	CSC inhib	PP1 counter	Calb FLC	PP5 inh	ALR H2O2 inh
CC(=N\Nc1ccc(Cl)cc1)/C(=N/O)C(=O)Nc1ccccc1	6	0	5	4	99*
O=C1NC(=O)c2cc(Br)cc3cccc1c23	5	-4	10	0	-6
CC/C(O)=C1\C(=O)CC(C)(C)CC1=Nc1ccccc1C	-1	0	5	3	-34
CCCN1C(=O)S/C(=C/c2ccc(N3CCOCC3)o2)C1=O	20	0	45	3	99*
CCOc1ccc(CSC(=N)N)cc1[N+](=O)[O-]	-4	-1	-1	3	98*
CN(C)c1ccc(S(=O)(=O)NCC(=O)OCC(=O)c2ccc[nH]2)cc1[N+](=O)[O-]	-4	0	·	2	-1
COc1ccc(/C=N/S(=O)(=O)c2cccs2)cc1	3	-4	-13	5	0
